KB-3-1 cytotox – kills parental KB-3-1 adenocarcinoma cells | Potency, µM (doses to about 46.1 µM), most hits filed as cytotoxic | AID 1347075 | KB-3-1 viability, CellTiter-Glo ATP luminescence, 72 h | actives 1.4% (n = 400,000); also: % is scaled to controls: 0 for no effect and ±100 for the full control effect; nearly all actives have a fitted effect of over 60% in size
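Multi-concentration cytotoxicity screen in KB-3-1 cells grown in DMEM lacking phenol red with 10% FBS. After 72 h at 37 °C with compound, ATP-dependent luminescence was recorded.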
PINK1 expr mod – modulators of PINK1 expression; actives 0.2% (n = 410,000); Potency, µM (highest dose often 76.6 µM), inactives show top-dose activation (PINK1 increase), usual class: activators; PINK1 immunofluorescence, high-content cytometry, 24 h; active = well fitted activation curve with a large enough effect; inconclusive = small, poorly fitted or top-dose-only effect; cell line not stated here; also: % of control where 0% means no effect; nearly all actives have a fitted effect of over 65% in size
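PINK1 protein level read as immunofluorescence by microplate cytometer in a fixed, stained stable cell line after 24 h exposure to five compound concentrations, with CCCP as control.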
SW480 rereplic – DNA re-replication induction in SW480 cells. SW480 DNA re-replication, Hoechst DNA content imaging, 48 h. Potency, µM (series often up to 46.1 µM), for inactives: at the top dose re-replication activation, most hits filed as activators. actives 1.8% (n = 340,000). AID 624297; also: % of control where 0% means no effect; nearly all actives have a fitted effect of over 55% in size
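Image-based read-out: total Hoechst fluorescence of nuclei (405 nm excitation, 500-530 nm emission), with hits raising the fraction of high-intensity nuclei. SW480 colon cells incubated 48 hr with compounds at 37 C.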
MCF10A rerep – induces DNA re-replication in MCF 10a normal breast cells; MCF 10A DNA re-replication, Hoechst nuclear intensity, 48 h; Potency, µM (top dose mostly 46.1 µM), for the others: at the highest dose activity, positive = re-replication, most hits filed as activators; actives 2.9% (n = 350,000); AID 624296; also: % of control where 0% means no effect; nearly all actives have a fitted effect of over 50% in size
KB-V1 MDR tox – kills drug-selected multidrug resistant KB-V1 cells | KB-V1 MDR cells viability, CellTiter-Glo, 72 h | Potency, µM (series often up to 46.1 µM), usual class: cytotoxic | actives 3.4% (n = 400,000) | AID 1347076; also: % is scaled to controls: 0 for no effect and ±100 for the full control effect; nearly all actives have a fitted effect of over 60% in size
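In this primary screen, KB-V1 cells overexpressing P-gp are incubated with library compounds (lowest to highest concentration) for 72 h at 37 degrees C before a luminescent ATP viability read.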
The depositor's hits bear a star; i = inactive; ? = inconclusive; · = no result given; ! = repeats disagree; [ ] = dose if it differs, or a comment. A selection: hits, their analogues and other compounds. The true share with any hit is near 6.7%. Unless noted, calls follow the shape of the dose curve; as a rule, active = well fitted curve in the direction sought with a large enough effect; inconclusive = small, poorly fitted or top-dose-only effect, or another doubt; inactive = no such curve, though single readings can be large; an effect the other way counts as inactive or inconclusive. Potency is read from the fitted curve at half-maximal effect.

SMILES	KB-3-1 cytotox	PINK1 expr mod	SW480 rereplic	MCF10A rerep	KB-V1 MDR tox
CC1CCCCN1S(=O)(=O)c1ccc(NC(=O)c2cccs2)cc1 (stereo not drawn)	i	·	21%	21µM*	?
O=C(NC12CC3CC(CC(C3)C1)C2)c1ccc(Br)o1	i	3%	3%	?	i
Cc1ccc(S(=O)(=O)Nc2ccc(N=Nc3ccc(O)cc3)cc2)cc1	i	6%	0%	-4%	i
Cc1ccc(/C=N/NC(=O)c2cc3c(s2)CCCC3)o1	i	8%	0%	-5%	i
C[C@H]1CN([C@@H](C)CO)C(=O)Cc2cc(NC(=O)Cc3cn(C)c4ccccc34)ccc2O[C@@H]1CN(C)S(=O)(=O)c1cn(C)cn1	i	2%	3.7µM*	-1%	i
Cc1ccc2c(c1)N(C(=O)CCC(=O)NCc1cccs1)CCO2	i	0%	·	·	i
N=c1ccn(Cc2ccc(Cl)cc2)cc1	4.6µM*	?	10%	6%	i
CC(C(=O)Nc1ccc2c(c1)OCO2)N(C)CC(=O)Nc1ccc(Cl)cc1 (stereo not drawn)	i	2%	-5%	-5%	23µM*
CN(C)/[N+]([O-])=N/Oc1ccc([N+](=O)[O-])cc1C(F)(F)F	·	-2%	·	·	·
COc1cc(-c2nc3cnccn3c2Nc2c(C)cccc2C)ccc1O	i	·	23µM*	16µM*	i
CCCCCCCCN1C(=O)[C@H](CC(=O)NCCCC)C[C@@]2(C(=O)OC)CC(C)(C)CC=C12	?	·	·	·	21µM*
O=S(=O)(c1ccc(OC(F)(F)F)cc1)N1CCN(c2nc(-c3cccs3)nc3ccccc23)CC1	i	1%	·	·	i
COc1ccc(NC(=O)Cn2c(C)cc3ccccc3c2=O)c(OC)c1	i	1%	·	·	?
CCCCCc1c(-c2cccc(F)c2)ncn1CCc1ccccc1OC	?	0%	·	·	8.2µM*
COC(=O)[C@H](CCSC)NC(=O)Cn1cnc2c(SC)nc(N)nc21	i	1%	?	-9%	i
c1ccc(-c2nnc3sc(CN4CCC5(CC4)OCCO5)cn23)cc1	i	14%[38.3 µM]	-2%	-3%	21µM*
O=C1c2ccccc2NC(c2ccc(Br)s2)N1O (stereo not drawn)	?	0%	23%	23µM*	?
COc1ccc(NS(=O)(=O)c2ccc(NS(=O)(=O)c3ccc(SC)cc3)cc2)c(OC)c1	i	-1%[38.3 µM]	17%	?	?
O=C(Nc1ccc(-c2nc3ccccc3o2)cc1)c1ccc2c(c1)OCO2	i	24%[38.3 µM]	?	?	?
O=C(Nc1ccc(N2CCN(c3ccc(C(F)(F)F)cn3)CC2)nc1)c1cccs1	i	10%	?	-35%	i
CCOc1ccc(NC(=O)CN(C)CC(=O)Nc2ccccc2SC)cc1OCC	i	1%	3%	1%	3.7µM*
COc1ccc(NS(=O)(=O)CC23CCC(CC2=O)C3(C)C)cc1 (stereo not drawn)	i	6%[38.3 µM]	-3%	6%	?
N#Cc1c(Cl)nsc1NC(=O)c1ccccc1	?	13µM*	1%	?	7.3µM*
Cc1ccc2nc(NCc3ccccc3)c(C#N)cc2c1	i	4%	?	15µM*	i
CN(CCC#N)C(=O)COC(=O)c1c2c(nc3ccccc13)/C(=C\c1ccco1)CC2	i	7%	4.1µM*	?	i
SMILES	KB-3-1 cytotox	PINK1 expr mod	SW480 rereplic	MCF10A rerep	KB-V1 MDR tox
Cc1ccc(C)c(S(=O)(=O)N2CCN(C(=O)C3CCN(c4ncnc5sc(C)c(C)c45)CC3)CC2)c1	23µM*	1%	21µM*	21µM*	?
CC(C)Oc1ccc(CN2CCC2(C)C(=O)Nc2ccc3c(c2)OCO3)cc1 (stereo not drawn)	?	1%	·	·	18µM*
O=C(CSc1ccc(-c2ccco2)nn1)NCc1ccccc1Cl	i	0%	-6%	-5%	21µM*
O=C(Nc1ccccc1)Nc1nnc(Cc2ccccc2F)s1	i	1%	-1%[9.22 µM]	1%	i
Cc1cc(/C=N/NC(N)=S)c(C)n1-c1ccc(Cl)cc1	i	1%	?	8.2µM*	i
COc1ccc(-n2nc([N+](=O)[O-])c(=NCCc3ccc(OC)c(OC)c3)n2O)cc1	i	3%	3%	3%	2.6µM*

Compound activity: PubChem BioAssay, National Center for Advancing Translational Sciences (NCATS)
